The list is not random: actives were taken first. Their share in the collection is about 19%.
DT40 TDP1 CPT – DT40-hTDP1 cell growth loss with CPT; Potency, µM (titrated, usually from 46.2 µM), usual class: inhibitors; chicken DT40 Tdp1-/-;hTDP1 cells + 20 nM CPT, ATP luminescence, 48 h; AID 686979; actives 12% (n = 420,000); further: nearly all actives have a fitted effect of over 55% in size
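Chicken DT40 Tdp1-/- cells complemented with human TDP1, 400 cells/well, exposed to compounds plus 20 nM camptothecin for at least 48 h at 37 C; viability read as ATP content by CellTiter-Glo luminescence.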
TGFb inhibitor – blocks TGF-b signaling. Potency, µM (doses to about 46.1 µM), usual class: inhibitors. HepG2 CAGA-GFP TGF-b/SMAD3 reporter, GFP fluorescence, 18 h; TGF-beta stimulated, 500 pg/mL final. actives 1.2% (n = 410,000); further: nearly all actives have a fitted effect of over 65% in size
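HEPG2 CAGA-GFP, 1000 cells/well; 2 h settle, 37 C; cpd via pin tool; TGF-b 500 pg/mL final; 18 h, 37 C; GFP imaging ex488/em500-530; %Activity normalised to -TGF-b and +DMSO controls; CRC fit, curve class.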
HepG2 viability – counter-screen for TGF-b inhibitors: cytotoxicity in HepG2 cells. actives 0.76% (n = 410,000). HepG2 CAGA-GFP viability, ATP luminescence, 18 h. AID 588856. Potency, µM (top dose mostly 46.1 µM), hits mostly cytotoxic
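CellTiter-Glo luminescence gave cytotoxicity after 18 hours at 37 degrees C. The cells were HepG2 CAGA-GFP in 1% FBS DMEM, stimulated with 500 pg/mL TGF-beta after compound addition. %Activity was normalised to no-cell wells (complete cell-killing) and DMSO (no toxicity), and curves were fitted and classified.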
TDP1 inh – blocks human tyrosyl-DNA phosphodiesterase 1; Q9NUW8; recombinant TDP1, AlphaScreen DNA substrate cleavage; actives 0.28% (n = 350,000); Potency, µM (top dose mostly 130 µM), most hits filed as inhibitors; AID 485290; further: nearly all actives have a fitted effect of over 40% in size
Target sequence (Q9NUW8 whole entry, looked up): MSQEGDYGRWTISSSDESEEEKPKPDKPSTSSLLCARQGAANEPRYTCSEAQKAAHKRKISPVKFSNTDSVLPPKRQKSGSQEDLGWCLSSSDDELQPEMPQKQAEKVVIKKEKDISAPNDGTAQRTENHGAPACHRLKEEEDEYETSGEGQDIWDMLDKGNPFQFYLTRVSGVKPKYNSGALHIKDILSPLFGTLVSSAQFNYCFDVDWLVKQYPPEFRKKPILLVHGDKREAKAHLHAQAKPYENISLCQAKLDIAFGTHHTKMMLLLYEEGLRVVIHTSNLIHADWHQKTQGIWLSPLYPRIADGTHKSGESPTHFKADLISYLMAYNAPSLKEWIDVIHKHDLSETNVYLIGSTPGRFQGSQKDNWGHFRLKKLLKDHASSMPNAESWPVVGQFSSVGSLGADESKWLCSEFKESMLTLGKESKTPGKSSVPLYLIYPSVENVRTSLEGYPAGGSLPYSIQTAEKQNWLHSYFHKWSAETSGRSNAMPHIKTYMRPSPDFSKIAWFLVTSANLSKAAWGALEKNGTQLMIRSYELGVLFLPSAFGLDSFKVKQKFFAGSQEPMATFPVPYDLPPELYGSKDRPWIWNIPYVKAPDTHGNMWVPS
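Compounds were preincubated with Tdp1 (1 nM final) for 15 min at room temperature before substrate (15 nM final) started a 5 min reaction; beads (10 ug/ml final) were then added for 10 min before AlphaScreen detection.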
TDP1 cell noCPT – qHTS for Inhibitors of human tyrosyl-DNA phosphodiesterase 1 (TDP1): qHTS in cells in absence of CPT; actives 15% (n = 420,000); DT40 Tdp1-/- hTDP1 cells, no CPT, ATP luminescence, 48 h; AID 686978, 2013; Potency, µM (highest dose often 46.2 µM), hits mostly inhibitors; further: nearly all actives have a fitted effect of over 55% in size
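No-CPT arm: Tdp1-/-;hTDP1 DT40 cells (400/well) plus compounds, incubated ≥48 hr at 37 °C. Readout CellTiter-Glo luminescence.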
IL-1B inflam inh – blocks inflammasome-driven IL-1 beta release | THP-1 LPS/ATP IL-1B secretion, AlphaLISA, 16 h; stronger effect = lower value | activity change, % at 57.5 µM | actives 4.7% (n = 360,000); in the data active means activity change below about -50%; inconclusive means mostly about -30% to -49%
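Secreted IL-1B measured by AlphaLISA bead assay after 16 h compound exposure of THP-1 cells; compounds (final up to 57.5 uM) added 1 h before LPS (250 ng/mL) and ATP (1.25 mM) stimulation; lower signal means less secretion.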
Numbers stand for hits; ! = repeats disagree; [ ] = dose if it differs, or a comment. Unless noted, the call rests on the fitted dose curve; in most records, active means well fitted curve in the direction sought with a large enough effect; inconclusive means small, poorly fitted or top-dose-only effect, or another doubt; inactive means no such curve, though single readings can be large; an effect the other way counts as inactive or inconclusive.

`CCOC(=O)c1c(C)[nH]c(CCC(=O)NCc2cccc(C)c2)c1C` gave DT40 TDP1 CPT inconclusive, TGFb inhibitor inconclusive, HepG2 viability inactive, TDP1 inh inactive and TDP1 cell noCPT 16.4µM.
Screening NC(Cc1ccc(F)cc1)c1csc(Nc2ccc(S(N)(=O)=O)cc2)n1 (centres undefined) returned DT40 TDP1 CPT inconclusive, TGFb inhibitor inactive, HepG2 viability inactive, TDP1 cell noCPT inconclusive and IL-1B inflam inh inactive.
`COc1ccc(Cl)cc1CC1(C)C(=O)Nc2ccc(S(=O)(=O)NC3CCCCC3)cc21` (centres undefined) gave DT40 TDP1 CPT 23.1µM, TGFb inhibitor inconclusive, HepG2 viability inactive, TDP1 cell noCPT inconclusive and IL-1B inflam inh inactive.
Screening COc1cccc2c1Oc1cc([N+](=O)[O-])cc(N(C)C(C)=O)c1C=C2 returned DT40 TDP1 CPT inconclusive, TGFb inhibitor inactive, HepG2 viability inactive, TDP1 cell noCPT 21µM and IL-1B inflam inh inactive.
NC1=NC[C@H](c2ccccc2)N1CCc1cccc(F)c1 was read as DT40 TDP1 CPT 16µM, TGFb inhibitor inactive, HepG2 viability inactive, TDP1 inh inactive, TDP1 cell noCPT 13µM and IL-1B inflam inh inactive.
Cc1nc2cc(NC(=O)c3ccc([N+](=O)[O-])s3)ccc2s1 was read as DT40 TDP1 CPT 2.9µM, TGFb inhibitor inactive, HepG2 viability inactive, TDP1 cell noCPT 5.2µM and IL-1B inflam inh inactive.
Cn1c(=O)n(Cc2ccccc2Cl)c(=O)c2c1nc1n2CCN1c1ccccc1 was read as DT40 TDP1 CPT inactive, TGFb inhibitor inactive, HepG2 viability inactive, TDP1 inh inactive and TDP1 cell noCPT inactive.
Screening Cc1ccc(Cl)cc1-n1c(=O)cc(N2CCN(c3ccccc3)CC2)[nH]c1=O returned DT40 TDP1 CPT inactive, TGFb inhibitor inactive, HepG2 viability inactive, TDP1 inh inactive and TDP1 cell noCPT inconclusive.
Cc1ccc(-c2[nH]c(-c3ccccc3)nc2SCC(=O)NCC2CCCO2)cc1 (centres undefined) was read as DT40 TDP1 CPT 14.6µM, TGFb inhibitor inactive, HepG2 viability inactive, TDP1 inh inactive[12.3 µM], TDP1 cell noCPT 23.1µM and IL-1B inflam inh inactive.
Screening COc1cc(OC)cc(-c2nnc(SCC(=O)N3CCCc4ccccc43)o2)c1 returned DT40 TDP1 CPT inconclusive, TGFb inhibitor inactive, HepG2 viability inactive, TDP1 inh inactive, TDP1 cell noCPT 21µM and IL-1B inflam inh inactive.
`CS(=O)(=O)Cc1ccc(C(=O)NCC2(N3CCCCC3)CCCCC2)cc1` gave DT40 TDP1 CPT inactive, TGFb inhibitor inactive, HepG2 viability inactive, TDP1 inh inactive, TDP1 cell noCPT inactive and IL-1B inflam inh inactive.
Screening N#CCc1nn2c(-c3ccccc3)ccnc2c1C#N returned DT40 TDP1 CPT inconclusive, TGFb inhibitor inactive, HepG2 viability inactive, TDP1 cell noCPT inactive and IL-1B inflam inh inactive.
For COCc1ccc(C(=O)NCC2(N3CCCCC3)CCCCC2)cc1 the results were DT40 TDP1 CPT inconclusive, TGFb inhibitor inactive, HepG2 viability inactive, TDP1 cell noCPT 23µM and IL-1B inflam inh inactive.
`CSCCC(=O)N1CCN(CC(=O)N2CCCC2)CC1` gave DT40 TDP1 CPT inactive, TGFb inhibitor inactive, HepG2 viability inactive, TDP1 inh inactive, TDP1 cell noCPT inactive and IL-1B inflam inh inactive.
For CCOc1ccc(Cl)cc1-c1cc(C(=O)NCc2ccccc2OC)[nH]n1 the results were DT40 TDP1 CPT inconclusive, TGFb inhibitor inactive, HepG2 viability inactive, TDP1 cell noCPT 18µM and IL-1B inflam inh inactive.
`Cc1cc(-c2ccc(S(=O)(=O)N3CCN(c4ccccc4F)CC3)s2)on1` gave DT40 TDP1 CPT inconclusive, TGFb inhibitor inactive, HepG2 viability inactive, TDP1 inh inactive, TDP1 cell noCPT inactive and IL-1B inflam inh inactive.
`CCC(C(=O)Nc1ccc(C)c(C)c1)n1c(=O)c(C(F)(F)F)nc2ccccc21` (centres undefined) gave DT40 TDP1 CPT inconclusive, TGFb inhibitor inactive, HepG2 viability inactive, TDP1 inh inactive and TDP1 cell noCPT inconclusive.
For CCCCOc1ccc(C2=NC(c3ccncc3)=Nc3ccc(OCC)cc3N2)cc1 the results were DT40 TDP1 CPT 16µM, TGFb inhibitor inactive, HepG2 viability inactive, TDP1 inh inactive and TDP1 cell noCPT inconclusive.
For C/C(CC(=O)Nc1ccc([N+](=O)[O-])cc1)=N/NC(=O)C1C2CCCCC21 (centres undefined) the results were DT40 TDP1 CPT inactive, TGFb inhibitor inactive, HepG2 viability inactive, TDP1 cell noCPT inactive and IL-1B inflam inh inconclusive.
Screening Fc1ccc(N2CCN(c3nc(CN4CCOCC4)nc4scc(-c5ccccc5)c34)CC2)cc1 returned DT40 TDP1 CPT 23µM, TGFb inhibitor inconclusive, HepG2 viability inactive, TDP1 inh inactive, TDP1 cell noCPT 15µM and IL-1B inflam inh inactive.
CCOc1ccc(NC(=O)COc2cccc3c2CCN(Cc2cccnc2)C3=O)cc1 was read as DT40 TDP1 CPT inconclusive, TGFb inhibitor inactive, HepG2 viability inactive, TDP1 inh inactive, TDP1 cell noCPT inconclusive and IL-1B inflam inh inactive.
Screening CC(C)Cc1ccc(C(C)NC(=O)Cc2ccc(S(=O)(=O)N3CCOCC3)s2)cc1 (centres undefined) returned DT40 TDP1 CPT inconclusive, TGFb inhibitor inactive, HepG2 viability inactive, TDP1 cell noCPT inconclusive and IL-1B inflam inh inactive.
`Cn1c(=O)n(C)c2cc(S(=O)(=O)Nc3ccccc3)ccc21` gave DT40 TDP1 CPT inactive, TGFb inhibitor inactive, HepG2 viability inactive, TDP1 inh inactive, TDP1 cell noCPT inconclusive and IL-1B inflam inh inactive.
COc1ccc(C(OCC(O)CNC(C)c2ccccc2)c2ccc(OC)cc2)cc1 (centres undefined) was read as DT40 TDP1 CPT inconclusive, TGFb inhibitor inconclusive, HepG2 viability inactive, TDP1 inh inactive, TDP1 cell noCPT 23.1µM and IL-1B inflam inh -97.9.
`CC(=O)c1cccc(NC(=O)CSc2ncc(C(=O)Nc3ccccc3)c(=O)n2C)c1` gave DT40 TDP1 CPT 7.31µM, TGFb inhibitor inactive, HepG2 viability inactive, TDP1 inh inactive, TDP1 cell noCPT 7.31µM and IL-1B inflam inh inactive.
`COCCNc1nc(NC(C)C)nc2ccsc12` gave DT40 TDP1 CPT inactive, TGFb inhibitor inactive, HepG2 viability inactive, TDP1 cell noCPT inactive and IL-1B inflam inh inactive.
`CCOC(=O)c1sc(NC(=O)CSc2nc(C)cc(-c3ccccc3)n2)c(C#N)c1C` gave DT40 TDP1 CPT inactive, TGFb inhibitor inactive, HepG2 viability inactive, TDP1 inh inactive, TDP1 cell noCPT inactive and IL-1B inflam inh inactive.
`CCOC(=O)c1[nH]c2ccc(C)cc2c1NC(=O)CN1CCCCC1` gave DT40 TDP1 CPT inactive, TGFb inhibitor inactive, HepG2 viability inactive, TDP1 inh inactive, TDP1 cell noCPT inconclusive and IL-1B inflam inh inactive.

Source: PubChem (National Center for Advancing Translational Sciences (NCATS))
